# Cruzain inh noDet – cruzain (T. cruzi) inhibition without detergent | P25779 | purified cruzain, Z-FR-AMC fluorescence, no detergent | Potency, µM, inactives show max response, negative = inhibition, most hits filed as inhibitors | hit rate 2.3% among 200,000;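 note: plate controls were enzyme without inhibitor for no effect and buffer without enzyme for full effect; nearly all actives have a fitted effect of over 40% in size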
# Target sequence (P25779 123-467 limits assumed): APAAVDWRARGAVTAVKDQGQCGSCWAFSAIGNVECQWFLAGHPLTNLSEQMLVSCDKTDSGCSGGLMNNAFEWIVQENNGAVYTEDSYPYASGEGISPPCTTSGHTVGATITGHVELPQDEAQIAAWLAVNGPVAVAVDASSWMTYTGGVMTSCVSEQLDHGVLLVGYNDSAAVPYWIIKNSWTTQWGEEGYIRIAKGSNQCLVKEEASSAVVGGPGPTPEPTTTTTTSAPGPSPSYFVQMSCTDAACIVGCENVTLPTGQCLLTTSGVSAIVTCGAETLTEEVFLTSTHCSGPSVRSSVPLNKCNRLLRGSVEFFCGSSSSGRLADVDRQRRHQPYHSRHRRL
#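 Purified cruzain at 1.5 nM, pre-incubated 15 min with compound at room temperature in 100 mM sodium acetate pH 5.5, 5 mM DTT, 0.00005% Triton X-100. Reaction started with 2 uM Z-FR-AMC; AMC fluorescence increase over 60 s gives rate.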
# Cruzain Triton – inhibitors of Trypanosoma cruzi cruzain with detergent; Potency, µM, for the others: max response, negative = inhibition, hits mostly inhibitors; purified cruzain, Z-FR-AMC fluorescence, 0.01% Triton; hit rate 0.43% among 200,000; P25779;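 note: plate controls were neutral wells for no effect and buffer without enzyme for full effect; nearly all actives have a fitted effect of over 40% in size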
#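 Compounds were screened in titration against cruzain (1.5 nM) with 0.01% Triton X-100 to counter colloidal aggregation. Activity was the AMC fluorescence increase over 60 s after adding 2 uM Z-FR-AMC at pH 5.5.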
# * hit, by the source's call; ? = inconclusive. Shown are actives, neighbours in structure and some others; about 2.4% of the full set was active somewhere. Calls come from the whole dose curve; as a rule, active = well fitted curve in the direction sought with a large enough effect; inconclusive = small, poorly fitted or top-dose-only effect, or another doubt; inactive = no such curve, though single readings can be large; an effect the other way counts as inactive or inconclusive. Potency is the fitted concentration of half-maximal effect.
SMILES,Cruzain inh noDet,Cruzain Triton
CCCCNC(=O)c1cc2n(n1)C(C(F)(F)F)CC(c1ccccc1)N2 (stereo not drawn),?,-2%
CCc1nn(CC(=O)NCc2ccccc2Cl)c(=O)c2cc3ccccc3n12,7%,2%
CC(=O)N1CCN(c2ccccc2NC(=O)c2cc(Br)ccc2Cl)CC1,3%,-2%
Cc1ccc(OCC(=O)Nc2cccc(C(=O)OCc3cc(=O)n4nc(C)sc4n3)c2)cc1,-9%,1%
Cc1nc(SCC(=O)c2cc3ccccc3oc2=O)c(C#N)c(C)c1C(=O)Nc1ccccc1,13µM*,-6%
Cc1cccc(C(=O)Nc2ccccc2C(=O)OCC(=O)Nc2ccc(C#N)cc2)c1,32µM*,-5%
CCn1c2ccccc2c2cc(NC(=O)c3ccc(Br)o3)ccc21,107%,13µM*
Cc1ccc(S(=O)(=O)c2nnn3c2nc(NC2CCCCCC2)c2sccc23)cc1C,-1%,-2%
Cc1c(-c2nnc(SCC(=O)Nc3ccc(Cl)cc3)o2)nnn1-c1ccc(F)cc1,7%,-1%
O=C1c2oc3ccccc3c(=O)c2C(c2ccccc2F)N1Cc1ccc2c(c1)OCO2 (stereo not drawn),-1%,-1%
CCOC(=O)c1sc(NC(=O)CSc2nc3c(c(=O)n2-c2ccc(F)cc2)SCC3)c(C(=O)OCC)c1C,25µM*,-3%
COC(=O)CCN(c1ccccc1)C(CNS(=O)(=O)c1ccccc1)c1ccccc1 (stereo not drawn),?,1%
COc1cccc(NC(=O)C(Sc2nnc3ccccn23)c2ccccc2)c1 (stereo not drawn),-5%,-3%
COC(=O)c1ccc(C23CC4(C2)[C@H](CN(Cc2ccc(-c5ccccc5)cc2)[C@@H]4c2ccccc2)C3c2ccccc2)cc1 (stereo partly drawn),7.9µM*,2%
COc1ccc(NC(=O)c2c(Nc3ccccc3)sc(C(=O)c3ccc(F)cc3)c2N)cc1,10µM*,-8%
O=C(Cc1sc(-c2ccccc2)nc1-c1ccccc1)Nc1ccc(Cl)cc1,?,6%
CCOc1ccc(CCNC(=O)CCCc2nnc3n(CC)c(=O)c4sccc4n23)cc1,5%,-1%
COC(=O)c1ccc(/C=N/Nc2nc(-c3ccccc3)cs2)cc1,13µM*,-6%
Cc1ccc2nc(NC(=O)C3CCN(S(=O)(=O)c4cc([N+](=O)[O-])ccc4Cl)CC3)sc2c1,32µM*,-3%
Cc1ccccc1Nc1c(-c2ccccc2O)nc2sccn12,?,-10%
Clc1ccccc1Cn1nnc2c(N3CCCC3)ncnc21,-15%,-5%
O=[N+]([O-])c1cc(C(F)(F)F)ccc1-n1nnc2ccccc21,6%,-5%
Cc1cccc(-c2nc3c4c(-c5ccccc5)c(-c5ccccc5)oc4ncn3n2)c1,14%,-2%
O=C(O)c1cc2c(s1)-c1ccccc1OC2,25µM*,?
COc1cc(/C=N/N=C(/N)c2nonc2N)cc(Br)c1OCc1cccc(C)c1,-12%,4%
SMILES,Cruzain inh noDet,Cruzain Triton
CC1(C)O[C@H]2[C@@H](O1)[C@@H](C(=O)Nc1ccccc1O)O[C@@H]1OC(C)(C)O[C@@H]12,15%,0%
O=C(NCCc1ccccc1)c1ccc([N+](=O)[O-])cc1,0%,3%
CCOc1cc(/C=N/Nc2nc(-c3cccc(S(=O)(=O)N4CCCC4)c3)cs2)ccc1O,16µM*,-12%
COc1cc(/C=C/C(=O)c2ccc(NS(=O)(=O)c3ccc(C)cc3)cc2)ccc1OC(F)F,10µM*,-2%
Cc1ccc(NC(=O)N2CCN(c3cc(-c4noc(C)n4)ccc3C)CC2)c(F)c1,4%,-2%
CCC(/C=N/Nc1ccc(S(=O)(=O)N2CCCC2)cc1[N+](=O)[O-])CC,20µM*,-1%
COc1ccc(N2CCN(S(=O)(=O)c3ccc(Cl)c(C(F)(F)F)c3)CC2)cc1,16µM*,4%
Cc1nn2c(=O)cc(COC(=O)COc3ccc(F)cc3)nc2s1,-2%,-4%
Cc1ccc(S(=O)(=O)ON2C(=O)c3ccccc3C2=O)c(C)c1,16µM*,13µM*
S=C([S-])NCCNC(=S)[S-].[Zn+2],?,32µM*
Cc1cccc(CNC(=O)CN2C(=O)CSc3c2c(C)nn3-c2ccccc2)c1,2%,-3%
Cc1cc(C)n(-c2nc(C)nc(NCc3ccccc3)n2)n1,-4%,4%
Cc1ccc(CN2C(=O)N(c3ccc(C)c(Cl)c3)S(=O)(=O)c3ccccc32)cc1,?,-1%
CCC(=O)NCCc1nc2ccccc2n1Cc1ccccc1,-17%,0%
O=C(Nc1cccc(-c2nc3ccccc3[nH]2)c1)c1cccc(NC(=O)c2ccco2)c1,5µM*,10µM*
CC(C)Cn1c(=O)c2ccccc2n2c(CCC(=O)Nc3cccc(Cl)c3)nnc12,-2%,0%
Cc1ccc2c(c1)c1c3n2CCN(C(=O)c2cccc(C(F)(F)F)c2)C3CCC1 (stereo not drawn),0.63µM*,-5%
CCOc1cc(C2CC(=O)Nc3c2c(=O)nc(SCc2cccc(Cl)c2)n3C)ccc1O (stereo not drawn),4%,-2%
CC(NC(=O)C1CCN(S(=O)(=O)c2cc([N+](=O)[O-])ccc2Cl)CC1)c1ccccc1 (stereo not drawn),-8%,-4%
C/C(CC(=O)Nc1ccc(Cl)cc1Cl)=N\NC(N)=S,7.9µM*,10µM*
O=C(c1cc(S(=O)(=O)N2CCCC2)c[nH]1)N1CCN(c2cccc(Cl)c2)CC1,22%,-14%
C[C@H]1C(c2ccccc2)=NN(c2ccccc2)[C@@H]1CO,-27%,2%
Cc1ccc(CNC(=O)c2cc3c(s2)-c2ccccc2SC3)cc1,?,-9%
Cc1ccc(C)c(CN2C(=O)c3ccccc3S(=O)(=O)c3ccc(C(=O)N4CCc5ccccc54)cc32)c1,32µM*,-1%
Cc1ccc(/C=C(\C#N)C(=O)Nc2cccc(Br)c2)o1,13µM*,-1%
SMILES,Cruzain inh noDet,Cruzain Triton
COC(=O)c1ccccc1NC(=O)N1CCC(N2CCN(Cc3ccc(F)cc3)C(=O)C2=O)CC1,6%,0%
O=c1oc(-c2ccco2)nc2ccccc12,2%,-3%
Cc1ccc(S(=O)(=O)OCCc2ccccc2)cc1,-2%,1%
O=C(CN1C(=O)C2(SCC(=O)N2c2ccccc2)c2ccccc21)Nc1ccccc1C(F)(F)F (stereo not drawn),-14%,-1%
Cc1cc(C)c(C#N)c(SCc2nnc(-c3ccccc3)o2)n1,4%,-5%
Cc1cccc(CSc2nc3c(sc4ccccc43)c(=O)n2CCC(=O)NC(C)C)c1,-4%,4%
COC(=O)c1cc2occc2n1CC(=O)Nc1ccc(C(C)C)cc1,2%,0%
CCCCNc1ccc(-c2nc(-c3ccco3)no2)cc1[N+](=O)[O-],?,-15%
Cc1ccc(NC(=O)C2CCCN(S(=O)(=O)c3ccc(C)cc3)C2)cc1 (stereo not drawn),6%,-4%
COc1ccccc1CNc1ccc(-c2nc(C(C)C)no2)cc1[N+](=O)[O-],?,-4%
CCOc1ccc(NC(=O)c2c(NCc3sccc3C)sc3c2CCCCC3)cc1,10%,-25%
CCOc1cc(/C=N\NC(=O)Cn2nc([N+](=O)[O-])cc2C)ccc1OCc1cccc2ccccc12,13µM*,-1%
Cc1ccc2nc(SCc3nc(-c4ccccc4C)no3)[nH]c2c1,-7%,-24%
CCOc1ccc(/C=C/C(=O)Nc2ccc(C(N)=O)cc2)cc1OC,-3%,-5%
